# This is a sample that favours compounds with a hit; in the whole collection about 19% have one here.
# RORg inh = qHTS for inhibitors of ROR gamma transcriptional activity | Drosophila S2 Gal4-RORgamma UAS-luciferase reporter, 20 h | Potency, µM (titrated, usually from 53.6 µM), for the others: top-dose activity change, negative = inhibition, most hits filed as inhibitors | Nuclear receptor ROR-gamma (Mus musculus), P51450 | hit rate 5.4% among 310,000; note: nearly all actives have a fitted effect of over 60% in size
#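 Luminescence from a UAS-regulated Photinus luciferase reporter in stably transfected Drosophila Schneider cells is measured; decreased signal marks ROR gamma inhibition. Fusion expression is induced by 700 uM copper sulfate for 20 hr.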
# DT40 TDP1 CPT = qHTS for Inhibitors of human tyrosyl-DNA phosphodiesterase 1 (TDP1): qHTS in cells in presence of CPT; chicken DT40 Tdp1-/-;hTDP1 cells + 20 nM CPT, ATP luminescence, 48 h; Potency, µM (highest dose often 46.2 µM), for inactives: at the top dose activity change, negative = growth inhibition, most hits filed as inhibitors; hit rate 12% among 420,000; note: nearly all actives have a fitted effect of over 55% in size
#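 Chicken DT40 Tdp1-/- cells complemented with human TDP1, 400 cells/well, exposed to compounds plus 20 nM camptothecin for at least 48 h at 37 C; viability read as ATP content by CellTiter-Glo luminescence.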
# DT40 TDP1 no CPT = qHTS for Inhibitors of human tyrosyl-DNA phosphodiesterase 1 (TDP1): qHTS in cells in absence of CPT; Potency, µM (top dose mostly 46.2 µM), without a hit: at the top dose activity change, negative = growth inhibition, actives largely listed as inhibitors; DT40 Tdp1-/- hTDP1 cells, no CPT, ATP luminescence, 48 h; hit rate 15% among 420,000; note: nearly all actives have a fitted effect of over 55% in size
#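 Luminescent ATP content (CellTiter-Glo) served as the growth readout. Knockout chicken DT40 cells expressing human TDP1 were exposed to compounds without camptothecin for a minimum 48 hr at 37 °C.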
# Gal4-VP16 FLuc = VP16 counterscreen qHTS for inhibitors of ROR gamma transcriptional activity. Drosophila S2 Gal4-VP16 UAS-luciferase, luminescence, 20 h. Potency, µM (highest dose often 53.6 µM), for inactives: at the highest dose activity, negative = inhibition, hits mostly inhibitors. hit rate 3.5% among 310,000;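 note: Gal4-VP16 expression switched on by copper sulfate through the metallothionein promoter; nearly all actives have a fitted effect of over 50% in size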
# TDP1 block = qHTS Assay for Inhibitors of Tyrosyl-DNA Phosphodiesterase (TDP1); Tyrosyl-DNA phosphodiesterase 1 (Homo sapiens), Q9NUW8; recombinant TDP1, AlphaScreen DNA substrate cleavage; Potency, µM (doses to about 130 µM), for inactives: top-dose activity change, negative = inhibition, usual class: inhibitors; hit rate 0.28% among 350,000; note: nearly all actives have a fitted effect of over 40% in size
# Target sequence (Q9NUW8 whole entry, looked up): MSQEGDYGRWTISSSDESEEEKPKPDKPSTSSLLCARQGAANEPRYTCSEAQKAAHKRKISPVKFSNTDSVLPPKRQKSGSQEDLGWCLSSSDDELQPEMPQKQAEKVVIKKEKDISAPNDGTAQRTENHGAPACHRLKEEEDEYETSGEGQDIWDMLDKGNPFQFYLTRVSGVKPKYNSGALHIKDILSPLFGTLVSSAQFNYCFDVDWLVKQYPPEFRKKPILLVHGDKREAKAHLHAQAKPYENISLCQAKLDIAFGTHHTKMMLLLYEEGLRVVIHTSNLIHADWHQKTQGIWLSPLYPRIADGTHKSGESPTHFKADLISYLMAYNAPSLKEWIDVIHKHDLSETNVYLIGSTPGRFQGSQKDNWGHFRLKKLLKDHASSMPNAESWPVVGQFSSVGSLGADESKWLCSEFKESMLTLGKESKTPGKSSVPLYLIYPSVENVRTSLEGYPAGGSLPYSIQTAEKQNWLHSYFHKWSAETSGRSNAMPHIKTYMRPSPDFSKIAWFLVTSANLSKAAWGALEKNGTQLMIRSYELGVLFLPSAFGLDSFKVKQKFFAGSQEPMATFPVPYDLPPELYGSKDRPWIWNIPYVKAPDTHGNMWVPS
#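 Tdp1 1 nM final; 15 min RT w/ cpd; substrate 15 nM, 5 min; beads 10 ug/ml, 10 min; AlphaScreen read. Neg ctrl: no enzyme.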
# An asterisk follows results filed as active; u = inconclusive; x = not tested or not shown; [ ] = remark or other dose. Calls come from the whole dose curve; as a rule, active = well fitted curve in the direction sought with a large enough effect; inconclusive = small, poorly fitted or top-dose-only effect, or another doubt; inactive = no such curve, though single readings can be large; an effect the other way counts as inactive or inconclusive. % is set by controls: 0 for no effect and ±100 for the full control effect; potency is the fitted concentration of half-maximal effect.
SMILES,RORg inh,DT40 TDP1 CPT,DT40 TDP1 no CPT,Gal4-VP16 FLuc,TDP1 block
CS(=O)(=O)c1cccc(NC(=O)CSc2nnc3n2CCCCC3)c1,x,29%,6%,x,0%[56.1 µM]
CC(OC(=O)C1COc2ccccc2O1)C(=O)N(C)c1ccccc1 (configuration not stated),13%,5%,-1%,-13%,0%
Cc1ccc2cccc(O)c2n1,x,7.1µM*,7.1µM*,x,x
Cc1ccc(-c2nc3ccccc3o2)cc1NC(=S)NC(=O)c1cccs1,4µM*,-18%,u,u,5%
Cc1cc(C)c2c(c1)-c1c(ssc1=S)C(C)(C)N2C(=O)CSc1nncn1C,-17%,26µM*,23µM*,-19%,9%
COc1ccc(OC2C(=O)N(c3cc(C)ccc3C)C2c2ccc(OC)c(OC)c2)cc1 (configuration not stated),-7%,u,u,26%,2%
Cc1cc(N2CCCCC2)n2ncc(-c3ccccc3)c2n1,u,u,29µM*,10µM*,x
Cc1ccc(S(=O)(=O)Nc2ccc(O)c(Sc3ncn[nH]3)c2)cc1,-2%,14%,3%,6%,-3%
O=C(NCc1ccc2c(c1)OCO2)c1ccc(CSCc2ccccc2Cl)o1,21%,-11%,-8%,0%,1%
COc1cc(/C=C/C(=O)O)cc(S(=O)(=O)N2CCCc3ccccc32)c1OC,38%,u,u,2%,-6%
Cc1cccc(C)c1NC(=O)CCCn1nc(C)c2c(C)n(-c3ccccc3)nc2c1=O,7%,-6%,24%,-1%,-10%
O=C(CNC(=O)c1nc[nH]c1C(=O)NCc1ccccc1)OCc1ccccc1,11µM*,u,u,u,x
CCCCCCCCOC(=O)C1=C(C)Nc2nnnn2C1c1cccs1 (configuration not stated),-12%,16µM*,16µM*,u,8%
COc1ccc(NC(=O)CSc2nc3ccccc3nc2N2CCCC2)cc1,-10%,u,u,1%,x
O=C(c1cc2cc(C(F)(F)F)ccc2s1)N1CCOCC1,16%,4%,3%,6%,6%
COc1ccc(C2C(C(=O)c3ccc(C)o3)=C(O)C(=O)N2c2cc(C)on2)cc1OC (configuration not stated),-2%,-4%,-2%,1%,2%
CCOC(=O)c1c(CN2CCN(c3ccccc3)CC2)oc2cc(Br)c(O)cc12,16%,u,u,-4%,x
COc1ccc(/C(N)=N/OC(=O)c2ccco2)cc1,7.9µM*,u,u,10µM*,4%
CCOC(=O)N1CCN(C(=O)CN(c2cccc(C(F)(F)F)c2)S(C)(=O)=O)CC1,20%,2%,-3%,1%,-5%
O=C(CSc1nc2c([nH]c3ccccc32)c(=O)n1-c1ccccc1)Nc1ccccc1F,x,u,u,x,3%
Cc1cc(/C=C2\NC(=O)NC2=O)c(C)n1-c1ccc(N2CCOCC2)cc1,27%,u,21µM*,1%,9%
Cc1cc(C)c(C#N)c(SCC(=O)Nc2ccccc2C(N)=O)n1,5%,u,10µM*,-2%,2%
Cc1ccc(CCSc2ccc(C(C)C)cc2)cn1,u,u,26µM*,u,0%
Cc1ccc(NC(=O)CN(C)C(=O)CSc2ccccc2F)cc1,x,1%,-16%,x,0%
O=S(=O)(c1cnc(Cl)c(Br)c1)N1CCc2ccccc21,0%,16µM*,u,2%,1%
SMILES,RORg inh,DT40 TDP1 CPT,DT40 TDP1 no CPT,Gal4-VP16 FLuc,TDP1 block
COc1ccc(Nc2nc(-c3c[nH]c4ccccc34)cs2)cc1,-21%,-12%,-23%,-7%,11%
COc1ccc(C(=O)NC2CCCc3ccccc32)c(OC)c1OC (configuration not stated),24%,18µM*,21µM*,6%,0%
Cc1ccc(NC(=O)CN2C(=O)NC(C)(C)C2=O)cc1S(=O)(=O)N1CCCCCC1,x,-9%,-13%,x,-10%
c1ccc(C2Nc3ccccc3-c3nc4ccccc4n32)cc1 (configuration not stated),0%,u,u,10%,-4%
Cc1ccc(-c2nc3c(c(SCC(=O)N4CCOCC4)n2)Cc2c(CO)cnc(C)c2O3)cc1,5%,23µM*,10µM*,-18%,9%
CC(C)(C)c1ccc(C(=O)C2CC2)cc1,x,7%,0%,x,x
CC1=C(C)/C(=N\OS(=O)(=O)c2ccc(C)cc2)C=CC1=O,5µM*,0.58µM*,0.65µM*,2µM*,11%
CCCCC(=O)N/N=C(\C)c1cccc(NC(=O)C2CC2)c1,22%,u,0%,-7%,3%
Cc1ccc2nc(C(C)(C)C)c(Cc3ccccc3C(F)(F)F)n2c1,x,16µM*,15µM*,x,x
CCCCNC(=S)NNC(=O)c1ccoc1C,8.9µM*,-7%,0%,14%,3%
CCCCCCNC(=O)OC12CN(C(=O)OC(C)C)N(C(=O)OC(C)C)CC1(O)CN(S(=O)(=O)c1ccc(C)cc1)C2 (configuration not stated),x,u,21µM*,x,x
Cc1ccc(S(=O)(=O)N=N/C=C2\C=CC=CN2O)cc1,x,-24%,u,x,x
CCCOc1cccc(-c2cc(C(=O)NN)c3ccccc3n2)c1,11µM*,9.2µM*,10µM*,u,9%
Cc1c(NC(=S)NC(=O)c2ccc(Br)o2)c(=O)n(-c2ccccc2)n1C,2%,9%,2%,3%,0%
O=C(N/N=C/c1cccnc1)c1cccc(Br)c1,-13%,-12%,0%,-2%,3%
Cc1[nH]c(-c2ccc3c(c2)OCO3)nc1C(=O)O,-9%,10µM*,18µM*,-7%,3%
CCN1C(=O)/C(=C2\SC(N3CCOCC3)=NC2=O)c2ccccc21,0%,-14%,-1%,6%,x
COc1cc(-c2cc3nc(NCc4cccc(Cl)c4)ccn3n2)cc(OC)c1OC,x,6.5µM*,5.2µM*,x,x
COc1ccc(NC(=S)NC(=O)c2csnn2)cc1,u,2%,9%,26%,x

# Source: PubChem (National Center for Advancing Translational Sciences (NCATS))
